Screening results (PubChem BioAssay)
Pf growth 48h: P. falciparum growth inhibition at 48 hours (one generation). P. falciparum luciferase growth in erythrocytes, 48 h. actives 5.9% (n = 310,000). Potency, µM (highest dose often 28.7 µM), for the others: top-dose activity change, negative = inhibition, usual class: inhibitors. AID 504832; also: % is scaled to controls: 0 for no effect and ±100 for the full control effect
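Firefly luciferase activity from engineered P. falciparum reports growth; inhibitors lower the luminescent signal. Cultures contained 2% hematocrit erythrocytes at 0.1% final parasitemia.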
NS1 inh: inhibitors of influenza NS1 protein function; Potency, µM (series often up to 46.1 µM), without a hit: at the highest dose activity, positive = more growth; actives 0.4% (n = 270,000); AID 2326; calls by dose curve; also: actives are rising curves; nearly all actives have a fitted effect of over 50% in size
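A cell-based growth assay was used: compounds that relieve NS1-induced slow growth of budding yeast raise OD600. Assay medium was yeast nitrogen base with ammonium sulphate and -URA supplement, pH 6.0, with 2% galactose.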
Pf growth 96h: P. falciparum growth inhibition at 96 hour, primary screen for plastid delayed-death inhibitors; actives 6.9% (n = 320,000); Potency, µM (series often up to 28.7 µM), for the others: at the top dose activity change, negative = inhibition, most hits filed as inhibitors; P. falciparum luciferase reporter growth, 96 h; also: % is scaled to controls: 0 for no effect and ±100 for the full control effect
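Two parasite generations (96 h, 37 C, 5% CO2) of compound exposure in infected erythrocytes (0.05% parasitemia, 2% hematocrit). Luciferase-reporter P. falciparum; decreased luminescence indicates inhibited growth, aimed at apicoplast-acting delayed death.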
HCV inhibitor: inhibitors of hepatitis C virus infection; Huh7.5.1 HCVcc-Cre infection, luciferase reporter, 44 h; Potency, µM (titrated, usually from 41.8 µM), for the others: top-dose activity change, negative = inhibition, most hits filed as inhibitors; actives 3.4% (n = 340,000); also: % is scaled to controls: 0 for no effect and ±100 for the full control effect
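Reporter virus HCVcc-Cre (~0.5 moi) infects cells exposed to compound; seeding density 1,000 cells/well with 4 h settling beforehand. Luminescence, 15 sec read, taken 44 h post-infection following a 15 min RT substrate incubation.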
Vaccinia mCherry: inhibitors of vaccinia virus infection (mCherry reporter signal); Potency, µM (top dose mostly 36.5 µM), without a hit: at the highest dose activity change, negative = inhibition, usual class: inhibitors; actives 0.63% (n = 310,000); Vaccinia virus mCherry reporter infection, fluorescence; AID 720579; calls by dose curve; tested in A549 cells; also: % is scaled to controls: 0 for no effect and ±100 for the full control effect; nearly all actives have a fitted effect of over 35% in size
Vaccinia Venus: inhibitors of vaccinia virus (Venus reporter); Vaccinia virus Venus reporter expression, fluorescence; Potency, µM (top dose mostly 36.5 µM), for inactives: top-dose activity change, negative = inhibition, actives largely listed as inhibitors; actives 0.46% (n = 330,000); AID 720580; calls by dose curve; tested in A549 cells; also: % is scaled to controls: 0 for no effect and ±100 for the full control effect; nearly all actives have a fitted effect of over 30% in size
Starred values were filed as active, the others as inactive; i = inactive; ? = inconclusive; . = not tested or not shown; [ ] = dose if it differs, or a comment. In the library only some 11% were active in any assay of this set; here they are far more common. Unless noted, calls follow the shape of the dose curve; as a rule, active = well fitted inhibition curve with a large enough effect; inconclusive = small, poorly fitted or top-dose-only effect, or another doubt; inactive = no such curve, though single readings can be large or run the other way. Potency is read from the fitted curve at half-maximal effect.

SMILES	Pf growth 48h	NS1 inh	Pf growth 96h	HCV inhibitor	Vaccinia mCherry	Vaccinia Venus
O=c1c2c([nH]c3ccc(Br)cc13)CCCC2	0.33µM*	-104%	0%	-24%	.	-9%
O=C1CN(C(=O)N[C@@H](Cc2ccccc2)C(=O)N[C@H](Cc2ccccc2)C(=O)O)c2ccccc2N1	-4%	?	-16%	0.56µM*	-3%	-6%
Cc1cc(C)c(C(=O)/C=C/C=C/c2ccccc2)c(=O)[nH]1	45%	-10%	43%	1%	-29%	?
Cn1c(=O)oc2cc(S(=O)(=O)Nc3ccccc3F)ccc21	-5%[0.00184 µM]	7%	27%	7%	-12%	2%
COc1cccc(C(C)(O)c2nc(-c3cc(F)cc(F)c3)cs2)c1 (configuration not stated)	.	.	.	.	i	-5%
COc1ccccc1CCNC(=O)c1ccc(OC)c(OC2CCN(C(C)C)CC2)c1	?	3%	-7%	-2%	-19%	-13%
CCOC(=O)c1c(NC(=O)CN2CCN(C)CC2)sc(C(=O)Nc2ccccc2)c1C	13µM*	0%	0%	6.3µM*	-7%	-24%
O=S(=O)(c1ccccc1)N1CCN(c2cc(-c3ccccc3)nc3ncnn23)CC1	?	-19%	?	?	.	.
CCCC(=O)N1CCN(c2nc3ccc(Cl)cc3s2)CC1	50%	-20%	11%	11µM*	.	.
Cc1cccc(C)c1NC(=S)N(Cc1ccccc1)Cc1cccnc1	?	.	-19%	8%	-10%	-17%
Cc1ccc(C)c(S(=O)(=O)N2CCN(C(=O)CCC(=O)NCc3ccc(Cl)cc3)CC2)c1	?	.	-5%	17%	.	.
CC(C)C[C@@H](CN1C(N)=NC[C@@H]1C)NC(=O)CC12CC3CC(CC(C3)C1)C2	.	.	.	8%	i	0%
CC1CCN(C(=O)c2cc3c(=O)n4ccccc4nc3s2)CC1	39%	-15%	?	-15%	5%	8%
CC(SC#N)C(=O)C12CC3CC(CC(C3)C1)C2 (configuration not stated)	13µM*	.	30%	0%	?	?
Cc1cc(NC(=O)c2ccc3c(c2)C(=O)N(CCC(C)C)C3=O)no1	11%	-8%	9%	26%	-13%	-3%
CCC1(c2ccc(F)cc2)NC(=O)N(CC(=O)Nc2cccc(S(=O)(=O)N3CCCCC3)c2)C1=O (configuration not stated)	?	.	?	10µM*	-21%	-24%
O=C1[C@H]2[C@@H](/C=C/c3ccccc3)N3C(=O)CN(CCO)C(=O)[C@@]3(Cc3ccccc3)[C@H]2C(=O)N1c1ccccc1	25%	-10%	59%	?	-13%	-21%
Cc1ccsc1CN(C)CC(=O)Nc1cccc(S(=O)(=O)N(C)c2ccccc2)c1	?	.	?	?	-3%	-21%
CC1=NN(C(N)=S)C(=O)C1N=Nc1cccc(C)c1 (configuration not stated)	12µM*	-55%	?	-28%	.	.
Cc1cc(S(=O)(=O)N2CCOCC2)ccc1OCC(=O)Nc1ccccc1F	31%	-1%	-10%	0%	12%	0%
CCOC(=O)N1CCC(N2C(=O)c3ccccc3C2Nc2cc(OC)c(OC)c(OC)c2)CC1 (configuration not stated)	?	-2%	?	7%	13%	-21%
Cc1nnc(SCC(=O)N2CCN(c3ccccc3F)CC2)n1C1CC1	0%	.	12%	21%	-10%	-1%
CS(=O)(=O)Nc1cc(C(=O)N2CCNC(=O)C2)c2c(c1)ncn2CCc1ccccc1	.	.	.	.	i	0%
CCOc1ccccc1NC(=O)COC(=O)c1cccc(-c2ccc(OC(C)=O)cc2)c1	9.3µM*	3%	9.3µM*	-48%	5%	-11%
O=C(NCc1ccncc1)c1ccc(Oc2ccccc2)cc1	14%	.	36%	?	-20%	-9%
SMILES	Pf growth 48h	NS1 inh	Pf growth 96h	HCV inhibitor	Vaccinia mCherry	Vaccinia Venus
CCN(CC)C(=O)c1oc2ccc(S(=O)(=O)N3CC(C)CC(C)C3)cc2c1C (configuration not stated)	?	7%	45%	3.5µM*	-11%	-12%
CC1CCN(C(=O)c2ccc(COc3ccccc3Cl)o2)CC1	?	-104%	10µM*	-27%	.	4%
CCCCN1CCc2c(c3ccccc3n2Cc2ccccc2)C1	10µM*	-4%	6.6µM*	?	.	.
O=C(CNC(=O)c1ccco1)Nc1ccc(Br)cc1	40%	1%	61%	5%	.	.
C=CC[C@H]1CC(Cc2ccccc2)=C[C@H](CC=C)N1	0.23µM*	-9%	0.074µM*	-23%	i	-18%
CCN(CC)C(=O)COc1ccc2c3c(c(=O)oc2c1)CCCC3	?	9%	174%	-14%	-9%	-28%
COc1cc(C(=O)NCCOc2cc(C)cc(C)c2)c(Br)c(OC)c1OC	-11%	-15%	13µM*	?	.	?
COC(=O)c1ccc2c(=O)n(Cc3ccc(C(=O)NC(C)C)cc3)c(=S)[nH]c2c1	?	.	45%	7.9µM*	-11%	-14%
COc1ccccc1NC(=O)CCn1c(=O)oc2cc(Cl)ccc21	.	.	.	.	-14%	-5%
O=C(NC1CC1)c1ccc2c(c1)N(Cc1ccc(Cl)cc1)CCS2	?	7%	?	22µM*	.	.
CCOC(=O)c1ccc(N2C(=O)c3n[nH]c(-c4cccs4)c3C2c2ccc(OC)cc2OC)cc1 (configuration not stated)	.	.	.	.	13µM*	?
CN1CCN(C(=O)CSc2nc(-c3ccco3)cc(C(F)(F)F)n2)CC1	37%	.	0%	-6%	-21%	1%
CN(C)C(CNC(=O)c1ccc(NS(=O)(=O)c2cccc([N+](=O)[O-])c2)cc1)c1ccco1 (configuration not stated)	-3%	-7%	?	1%	-15%	-9%
COc1ccc(N(C(=O)c2snc(C(N)=O)c2N)C(C(=O)NC2CCCC2)c2ccco2)c(OC)c1 (configuration not stated)	?	18%	?	?	-2%	-10%
CCc1ccc(-c2cc(C)no2)cc1S(=O)(=O)N1CCN(C(=O)c2ccco2)CC1	?	-19%	9.3µM*	?	-15%	?
Cc1cc(C)cc(C(=O)NCC(=O)OCN2C(=O)c3ccccc3C2=O)c1	-22%	.	-23%	30%	-13%	-13%
Cc1ccc(C(C(=O)NC(C)(C)C)N(Cc2ccco2)C(=O)Cn2nnc(-c3cccs3)n2)cc1 (configuration not stated)	9.3µM*	0%	23%	?	-10%	-16%
O=C(Nc1ccc(Cl)cc1C(=O)NCC1CCCO1)c1ccc(Cl)cc1Cl (configuration not stated)	8.3µM*	-17%	-13%	?	i	-13%
OCC1(CCc2ccccc2)CCN(Cc2ccc(OC(F)F)cc2)CC1	-28%	0%	13µM*	-30%	i	-16%
CCN(CC)c1ccc2ccc(=O)oc2c1	-34%	-8%	9.3µM*	-24%	-13%	-1%
